High-throughput results: PubChem BioAssay, National Center for Advancing Translational Sciences (NCATS)
JMJD2A Tudor: qHTS Assay for Inhibitors of JMJD2A-Tudor Domain; Potency, µM (highest dose often 114 µM), without a hit: at the highest dose activity change, negative = inhibition, usual class: inhibitors; hit rate 4.4% among 390,000; AlphaScreen JMJD2A-Tudor / H3K4me3 peptide binding; Lysine-specific demethylase 4A (Homo sapiens), O75164; also: potency is read from the fitted curve at half-maximal effect; % is scaled to controls: 0 for no effect and ±100 for the full control effect; nearly all actives have a fitted effect of over 50% in size
G9a inh: qHTS Assay for Inhibitors of Histone Lysine Methyltransferase G9a. Histone-lysine N-methyltransferase EHMT2 (Homo sapiens), Q96KQ7. G9a H3K9 monomethylation, AlphaScreen, 2 h. Potency, µM (titrated, usually from 102 µM), for inactives: at the top dose activity, negative = inhibition, usual class: inhibitors. hit rate 8.8% among 350,000. AID 504332, 2011; also: potency is read from the fitted curve at half-maximal effect; % is scaled to controls: 0 for no effect and ±100 for the full control effect; nearly all actives have a fitted effect of over 75% in size
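Compounds were preincubated with 20 nM G9a for 15 min, after which biotinylated H3K9 peptide (500 nM) and SAM (20 uM) started a 2 h room-temperature reaction. Monomethylated product was quantified by antibody-based AlphaScreen chemiluminescence.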
CtBP-E1A blk: qHTS Assay for Inhibitors of the CtBP/E1A Interaction; CtBP / adenovirus E1A interaction (AlphaScreen); AlphaScreen GST-E1A/His-CtBP binding, 1536-well; stronger effect = lower value; activity change, % (concentration not given with the values); hit rate 0.49% among 340,000; in the data active = activity change below about -65%; inconclusive = mostly about -30% to -63%; also: % is scaled to controls: 0 for no effect and ±100 for the full control effect
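GST-E1A and His-tagged CtBP (125 nM each as 5X stock) were preincubated with pin-transferred compound for 2 h at 37 °C in the dark, then glutathione donor and nickel acceptor beads were added for 1 h before AlphaScreen reading.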
HP1b chromo inh: HTS for Inhibitors of HP1-beta Chromodomain Interactions with Methylated Histone Tails; Chromobox protein homolog 1 (Homo sapiens), P83916; AlphaScreen HP1-beta / biotin-H3K9me3 peptide binding; Potency, µM (series often up to 114 µM), for inactives: at the highest dose activity change, negative = inhibition, usual class: inhibitors; hit rate 0.56% among 390,000; also: potency is read from the fitted curve at half-maximal effect; nearly all actives have a fitted effect of over 70% in size
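AlphaScreen: HP1-beta (50 nM) preformed 30 min with biotin-H3(1-18)K9me3 peptide (50 nM) in PBS pH 7.4, 0.01% Tween-20. Compound added for 30 min at RT, then streptavidin donor/nickel chelate acceptor beads (10 ug/mL) for 30 min.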
Six1-Eya2 blk: qHTS Assay for Inhibitors of the Six1/Eya2 Interaction; Homeobox protein SIX1 (Homo sapiens) + Protein phosphatase EYA2 (Homo sapiens), …; AlphaScreen GST-Six1/His-Eya2 binding, biochemical; stronger effect = lower value; activity change, % (no concentration beside the values); hit rate 0.56% among 360,000; AID 651725, 2012; in the data active = activity change below about -65%; inconclusive = mostly about -30% to -63%; also: % is scaled to controls: 0 for no effect and ±100 for the full control effect
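AlphaScreen with GST-Six1 and His-Eya2 (5X mix: 250 nM and 500 nM), glutathione donor and nickel acceptor beads; buffer 50 mM Tris pH 8.0, 300 mM NaCl, 1 mM TCEP; 1 h at 37 C in the dark.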
BAZ2B block: qHTS Assay for Inhibitors of BAZ2B | Bromodomain adjacent to zinc finger domain protein 2B (Homo sapiens), Q9UIF8 | Potency, µM (doses to about 114 µM), inactives show top-dose activity change, negative = inhibition, most hits filed as inhibitors | AlphaScreen BAZ2B-H3K14Ac peptide displacement | hit rate 4.4% among 360,000; also: potency is read from the fitted curve at half-maximal effect; % is scaled to controls: 0 for no effect and ±100 for the full control effect; nearly all actives have a fitted effect of over 60% in size
Target sequence (Q9UIF8 whole entry, looked up, the tested form may be a part): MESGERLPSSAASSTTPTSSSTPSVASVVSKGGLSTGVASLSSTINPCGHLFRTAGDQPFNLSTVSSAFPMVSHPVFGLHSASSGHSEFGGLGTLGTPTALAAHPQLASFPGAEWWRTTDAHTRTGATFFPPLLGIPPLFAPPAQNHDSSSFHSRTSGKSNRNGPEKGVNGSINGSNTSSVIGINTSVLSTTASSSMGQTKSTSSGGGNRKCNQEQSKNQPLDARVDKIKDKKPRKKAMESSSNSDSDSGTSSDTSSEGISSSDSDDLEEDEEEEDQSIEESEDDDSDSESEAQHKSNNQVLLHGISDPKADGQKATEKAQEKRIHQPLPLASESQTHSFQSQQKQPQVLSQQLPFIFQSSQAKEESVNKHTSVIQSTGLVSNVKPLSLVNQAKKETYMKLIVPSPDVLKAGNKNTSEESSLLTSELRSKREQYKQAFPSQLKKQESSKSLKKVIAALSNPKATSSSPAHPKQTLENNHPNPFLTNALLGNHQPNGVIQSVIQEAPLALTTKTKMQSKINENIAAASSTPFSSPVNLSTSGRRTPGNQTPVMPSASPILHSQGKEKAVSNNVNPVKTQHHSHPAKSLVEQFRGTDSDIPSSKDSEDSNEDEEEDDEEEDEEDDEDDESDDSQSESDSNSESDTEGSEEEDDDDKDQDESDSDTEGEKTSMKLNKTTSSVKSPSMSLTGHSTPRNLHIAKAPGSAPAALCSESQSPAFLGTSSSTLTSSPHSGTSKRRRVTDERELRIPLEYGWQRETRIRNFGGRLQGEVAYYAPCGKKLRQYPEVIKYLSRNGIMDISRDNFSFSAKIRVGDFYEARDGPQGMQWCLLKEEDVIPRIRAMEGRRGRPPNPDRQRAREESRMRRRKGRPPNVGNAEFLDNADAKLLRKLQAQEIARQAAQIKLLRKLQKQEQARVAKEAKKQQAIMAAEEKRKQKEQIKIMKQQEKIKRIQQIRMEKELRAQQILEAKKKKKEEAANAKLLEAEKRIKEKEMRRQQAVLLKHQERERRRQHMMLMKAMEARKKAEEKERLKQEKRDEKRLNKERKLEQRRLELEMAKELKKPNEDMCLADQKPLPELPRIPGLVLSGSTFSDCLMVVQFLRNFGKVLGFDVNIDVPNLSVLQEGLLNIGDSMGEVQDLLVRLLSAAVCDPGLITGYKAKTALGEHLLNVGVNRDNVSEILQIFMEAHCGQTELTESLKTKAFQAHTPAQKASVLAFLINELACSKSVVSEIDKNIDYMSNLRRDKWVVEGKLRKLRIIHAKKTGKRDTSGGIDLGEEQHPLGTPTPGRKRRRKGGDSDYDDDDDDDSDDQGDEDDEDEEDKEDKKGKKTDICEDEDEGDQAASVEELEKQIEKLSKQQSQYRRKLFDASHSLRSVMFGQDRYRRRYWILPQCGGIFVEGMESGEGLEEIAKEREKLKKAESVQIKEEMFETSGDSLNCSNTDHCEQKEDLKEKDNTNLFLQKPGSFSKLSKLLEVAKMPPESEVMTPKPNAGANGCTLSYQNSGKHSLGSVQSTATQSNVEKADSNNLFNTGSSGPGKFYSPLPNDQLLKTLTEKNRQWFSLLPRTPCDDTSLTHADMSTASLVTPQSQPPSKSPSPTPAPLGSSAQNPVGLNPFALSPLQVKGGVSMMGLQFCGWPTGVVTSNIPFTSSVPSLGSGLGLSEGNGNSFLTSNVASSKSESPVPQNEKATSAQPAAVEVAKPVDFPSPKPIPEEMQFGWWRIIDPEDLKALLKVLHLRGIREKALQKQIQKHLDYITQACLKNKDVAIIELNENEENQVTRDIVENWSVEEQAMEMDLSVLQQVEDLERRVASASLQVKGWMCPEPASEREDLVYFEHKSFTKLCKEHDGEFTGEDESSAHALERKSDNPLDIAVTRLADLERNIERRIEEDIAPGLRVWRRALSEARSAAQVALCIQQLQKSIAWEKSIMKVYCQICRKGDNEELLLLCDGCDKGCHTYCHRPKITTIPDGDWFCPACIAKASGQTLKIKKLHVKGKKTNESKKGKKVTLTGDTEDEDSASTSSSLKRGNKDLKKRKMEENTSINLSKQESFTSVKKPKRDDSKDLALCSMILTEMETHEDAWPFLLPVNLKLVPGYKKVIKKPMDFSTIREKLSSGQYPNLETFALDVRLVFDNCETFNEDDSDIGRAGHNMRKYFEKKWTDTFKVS
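AlphaScreen displacement: compounds (up to 110uM) incubated 30 min at room temperature with a preformed 50 nM BAZ2B/50 nM biotinylated H3K14Ac peptide complex in PBS pH 7.4 with Tween-20. Donor and acceptor beads at 10 ug/mL final added, 20 min light-protected before reading.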
Active calls of the source: *; ? = inconclusive; . = not tested or not shown; [ ] = another dose, or the depositor's remark. The list is not random: actives were taken first. Their share in the collection is about 10%. Unless noted, calls follow the shape of the dose curve; as a rule, active = well fitted inhibition curve with a large enough effect; inconclusive = small, poorly fitted or top-dose-only effect; inactive = no such curve, though single readings can be large or run the other way.

SMILES	JMJD2A Tudor	G9a inh	CtBP-E1A blk	HP1b chromo inh	Six1-Eya2 blk	BAZ2B block
Cc1nc(Nc2ccc(Cl)cc2)c2oc3ccccc3c2n1	?	1.9%[0.501 µM]	3.3	-6.1%[57 µM]	-7.2	-28.2%
Cc1ccccc1-n1c(SCC(=O)N2CCC(C(=O)O)CC2)nnc1-c1ccncc1	-6.3%	-0.7%	2.5	53.2%	7.9	29.3%
Cc1c(CC(=O)O)c(=O)oc2c(C)c3occ(-c4ccccc4)c3cc12	-19.5%	?	0.0	21.8%	-77.1*	-10.4%
Cc1c(OCc2nn[nH]n2)ccc2c3c(c(=O)oc12)CCCC3	-25.2%	70.8µM*	?	14.0%	-29.1	-1.1%
CCOC(=O)c1c(N)sc2c1CCSC2	-33.2%	50.1µM*	-2.5	-9.9%	-8.9	?
CC/C(=N/Nc1ccccc1)c1cnnc(-c2ccccc2)n1	-20.1%	7.08µM*	3.6	0.6%	-0.7	10.8%
OCCN(Cc1cccnc1)Cc1ccccn1	50.1µM*	.	3.3	43.1%	-88.7*	.
CC/C(=C\c1ccc(N(C)C)cc1)c1ccncc1	22.4µM*	.	?	?	?	.
CC(=O)N1CCc2cc(CNS(=O)(=O)c3ccccc3C(F)(F)F)ccc21	-15.6%	3.3%[59 µM]	.	16.4%[57 µM]	.	8.4%
CCCC(=O)Nc1nc2ccc(OCC)cc2s1	-13.8%	-33.3%	-26.4	23.4%	4.4	2.4%
CNC(=O)c1ccc(NC(=O)C2CCN(c3ncnc4sc(C)c(C)c34)CC2)cc1	-11.0%	38.5%	1.2	16.9%	-21.3	-8.5%
O=C(NCC12CC3CC(CC(C3)C1)C2)c1cc2nc(-c3ccc(Cl)cc3)cc(C(F)(F)F)n2n1	-8.6%	14.7%[59 µM]	.	12.7%	.	-6.3%
O=C(COC(=O)c1ncc(Cl)c(Cl)c1Cl)Nc1ccc(Cl)cn1	-31.7%	44.7µM*	9.9	4.6%	-14.0	-14.5%
COc1ccc(C(C[N+](=O)[O-])c2c(-c3ccccc3)cc3ccccn23)cc1OC (stereo not drawn)	-21.3%[57.1 µM]	10µM*	-4.9	-5.3%	-14.3	?
CO/N=C(\C(=O)N[C@@H]1C(=O)N2C(C(=O)O)=C(COC(C)=O)CS[C@H]12)c1csc(N)n1	.	11.2µM*	.	.	.	.
Cc1ccc(Nc2ccccc2)cc1	-28.7%	-12.6%[59 µM]	-6.8	15.9%	-7.0	14.4%
O=C(O)c1ccc([N+](=O)[O-])c2c1C(=O)c1ccccc1C2=O	-25.8%	.	-18.8	14.4%	-18.7	.
CN(CCCC(=O)Nc1ccc(Br)cc1F)S(=O)(=O)c1ccccc1	1.0%	35.5µM*	.	18.1%	0.8	0.2%
O=C1CC2CCCN2C=C1I (stereo not drawn)	17.8µM*	.	2.8	22.8%	0.1	.
COc1ccc(S(=O)(=O)n2nc(-c3ccco3)nc2NCc2ccc(C(C)C)cc2)cc1	-12.9%	-18.0%[59 µM]	.	49.8%	.	-34.0%
COc1cc(C(=O)Oc2ccc(Br)cc2C(=S)N2CCOCC2)cc(OC)c1OC	-36.0%	10µM*	-71.3*	?	-83.4*	-30.3%
COc1ccc(NC(=O)c2c(NCc3sccc3C)sc3c2CCCCC3)c(OC)c1	?	11.2µM*	.	-18.5%	.	31.6µM*
COc1ccc(OC)c(NC(=O)c2c(NCc3cccs3)sc3c2CCCC3)c1	39.8µM*	?	.	-15.3%	.	35.5µM*
CCc1ccc(NC(=O)C(=O)NCC(c2cccnc2)N2CCOCC2)cc1 (stereo not drawn)	-30.6%	?	.	-5.0%	.	?
CC(C)Oc1ccc(C(=O)NCC(c2ccc(N(C)C)cc2)N2CCc3ccccc32)cc1 (stereo not drawn)	7.08µM*	14.1µM*	.	?	.	15.8µM*
SMILES	JMJD2A Tudor	G9a inh	CtBP-E1A blk	HP1b chromo inh	Six1-Eya2 blk	BAZ2B block
O=C(NNc1cc(Cl)cc(Cl)c1)c1cccs1	-8.3%	28.2µM*	0.4	46.5%	3.8	-16.1%
O=C(COc1cccc(F)c1)N1c2ccccc2Sc2ccccc21	56.2µM*	7.2%[59 µM]	0.0	?	?	-2.0%
COc1ccc(-c2csc(NC(=O)CS(=O)(=O)c3ccccc3)n2)cc1OC	.	.	0.6	.	-14.0	.
CCN(c1ccccc1)S(=O)(=O)c1ccc(Cl)c(NC(=O)CSc2nnc(C)s2)c1	-13.2%	-33.2%	.	6.0%[57 µM]	1.4	-10.8%
COc1ccc(/C=N/n2c(-c3ccccc3)n[nH]c2=S)cc1	25.1µM*	1.41µM*	-2.2	-15.6%	-14.8	?
O=C(Nc1ncccc1O)c1ccc(OCC2CCCO2)cc1 (stereo not drawn)	-24.0%	-7.8%	-16.0	39.1%	-8.0	79.4µM*
NC(=O)c1ccc(NC(=S)NCc2ccco2)cc1	-18.1%	50.1µM*	.	14.2%	4.5	0.7%
CC(=O)OCC1=C(C(=O)O)N2C(=O)C(NC(=O)C(C)Cn3nc(C)c(Cl)c3C)C2SC1 (stereo not drawn)	-28.9%	39.8µM*	7.9	-9.1%	-10.2	56.2µM*
Nc1cccc(Nc2ccccc2)c1	-11.7%	.	-2.3	1.3%	1.2	?
Cn1c(=S)c2[nH]c(SCc3cccnc3)nc2n(C)c1=O	8.91µM*	.	-21.9	1.2%	2.6	.
CCCSc1nnc(NC(=O)CSc2sc3c(O)cc(=O)[nH]c3c2C#N)s1	56.2µM*	11.2µM*	-2.3	-30.2%	-23.6	39.8µM*
CC(=O)OCC1=C(C(=O)O)N2C(=O)C(NC(=O)c3ccc(F)cc3)C2SC1 (stereo not drawn)	-23.9%	-43.8%	.	13.6%	2.9	?
Cc1ccc2oc(=O)c3cc(C(=O)NCCN4CCc5ccccc5C4)sc3c2c1	-23.6%	50.1µM*	-19.6	39.0%	-16.9	-28.1%
Cc1cc(C)n(CCc2nc3c4ccccc4nc(SCc4ccc(Cl)cc4)n3n2)n1	-23.0%	1.0%[59 µM]	.	-5.7%	.	-1.8%
Cc1ccc(-n2[nH]c(C)c(/C=N/n3c(C)nc4ccccc4c3=O)c2=O)cc1	-14.1%	-5.9%	-17.0	31.6%	-14.6	3.6%
Cc1ccc(NC(=O)CN2CCCC2)cc1	-12.1%	.	-7.9	21.8%	1.9	3.6%
